PubChem BioAssay AID2280 (The Scripps Research Institute Molecular Screening Center, 2010)
The campaign covered roughly 320,000 compounds. About 1,400 (0.44%) were called active. The sample holds actives, similar compounds and a random draw of the others, so the mix is not that of the screen.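 Rule for the calls: active = percent inhibition above a per-plate cutoff, the plate mean of test compounds plus 3 SD (cut at about 30% in these data); inactive = the rest.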

Molecular target: Female germline-specific tumor suppressor gld-1 (Caenorhabditis elegans) (UniProt Q17339)
Sequence (Q17339 whole entry, looked up): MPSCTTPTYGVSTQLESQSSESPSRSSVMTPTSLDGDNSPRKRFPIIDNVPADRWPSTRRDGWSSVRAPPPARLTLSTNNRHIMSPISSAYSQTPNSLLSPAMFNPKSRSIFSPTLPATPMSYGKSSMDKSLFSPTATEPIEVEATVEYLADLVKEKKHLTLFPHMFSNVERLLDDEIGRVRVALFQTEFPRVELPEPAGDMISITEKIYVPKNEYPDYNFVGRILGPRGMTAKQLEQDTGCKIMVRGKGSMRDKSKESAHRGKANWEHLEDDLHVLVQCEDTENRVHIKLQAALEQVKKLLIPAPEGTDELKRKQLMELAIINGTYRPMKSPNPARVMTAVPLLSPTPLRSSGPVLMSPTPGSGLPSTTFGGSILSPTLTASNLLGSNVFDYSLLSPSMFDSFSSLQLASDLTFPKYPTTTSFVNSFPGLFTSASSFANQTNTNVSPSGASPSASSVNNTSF
Test: small molecules blocking C. elegans GLD-1 RNA recognition – biochemical, fluorescence polarization, primary screen (AID 2280);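 note: 0% = DMSO wells with GLD-1 and probe and 100% = wells lacking GLD-1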
Details: purified GLD-1 + fluorescein TGE RNA, at 5.96 µM, hits give high values

inhibition, active:
O=C(COC(=O)c1ccccc1C(=O)N1CCN(c2ccccc2)CC1)NCc1ccccc1 55.9%
Oc1ccc2ccccc2c1N=Nc1nccs1 33.5%
COc1ccc(Nc2cc(Cl)ccc2C(=O)O)cn1 66.1%
CC(NC(=O)CSc1nc2c(cc1C#N)CN(C)CC2)c1ccccc1 (centres undefined) 35.9%
COc1ncnc2c1N=C1CC(C)(C)CC(N)=C1S2 112%
CN(C)c1ccc(Nc2c3c4c(cccc4n(C)c2=O)C(=O)c2ccccc2-3)cc1 53.9%
COc1ccc(N2CC(C(=O)NCCN3C(=O)S/C(=C\c4cccnc4)C3=O)CC2=O)c(OC)c1 (centres undefined) 118%
Cc1cc2nc3c(=O)n(Cc4ccccc4)c(=O)[nH]c3nc2cc1N 190%
O=C(C1=C(O)C(=O)N(c2ncccn2)C1c1cccs1)c1ccco1 (centres undefined) 110%
COc1ccc(Nc2nc(-c3cccnc3)nc3ccccc23)cn1 100%
CCCn1c(O)c(CN2CCCC(C)C2)c(C)c(C#N)c1=O (centres undefined) 41.2%
COc1cc([C@H](Cc2ccccc2)NC(C)=O)oc(=O)c1 43.8%
Nc1ccc2nc3c(=O)[nH]c(=S)[nH]c3nc2c1 172%
CC(C)(C)OC(=O)NCCCC1=CC2=CC(=O)C(C)(OC(=O)c3ccco3)C(=O)C2=CO1 (centres undefined) 86.5%
Cc1nn(Cc2ccccc2)c(C)c1CNC(=O)c1ccc(F)c(S(=O)(=O)N2CCOCC2)c1 103%
CCOC(=O)c1cc2n(c1N)-c1ccccc1C2=O 117%
O=C1c2ccccc2C(=O)c2c1cccc2N1CCN(CCO)CC1 48.6%
C=CCSc1nnc(N2C(=O)C(O)=C(C(=O)c3ccco3)C2c2ccc(F)cc2)s1 (centres undefined) 44.5%
COc1ccc(Nc2ccc([N+](=O)[O-])cn2)cn1 44.7%

inhibition, inactive:
CNC(=O)c1cccc2nc3ccccc3nc12 3%
CCOC(=O)Cc1csc(SCC(=O)NC(C)C23CC4CC(CC(C4)C2)C3)n1 (centres undefined) -5.16%
COc1cc(C(=O)NCc2cc3cc(Cl)ccc3n2C)cc(OC)c1OC -2.07%
C=CCOc1cccc(C2C(C(=O)c3ccc(C)o3)=C(O)C(=O)N2CCCn2ccnc2)c1 (centres undefined) 5.89%
COc1ccc(OC)c(C(=O)c2ccc(C(=O)N3CCN(Cc4csc(C)n4)CC3)cc2)c1 -0.78%
COc1ccc(/C=C/C(=O)c2cc(Br)ccc(=O)c2O)cc1 -9.08%
Cc1ccc2nc(N3C(=O)C(O)=C(C(=O)c4ccco4)C3c3cccc(O)c3)sc2c1 (centres undefined) 0.27%
CN(C(=O)COC(=O)c1cc(-c2ccco2)nc2ccccc12)C1CCS(=O)(=O)C1 (centres undefined) 24.7%
O=C(NCc1ccccn1)c1ccc2nc(-c3ccco3)c(-c3ccco3)nc2c1 20.3%
COC(=O)CN1C(=O)N/C(=C/c2ccc(OC)c(C)c2OC)C1=O 9.69%
COc1cc(C2C(C(=O)c3ccco3)=C(O)C(=O)N2c2cc(C)on2)ccc1OCc1ccccc1 (centres undefined) -1.87%
COC(=O)C1=C(NC(=O)C(C)(C)C)CCS1 5.48%
O=C(Nc1ccc(Cl)cc1)N1CCc2[nH]c3ccccc3c2C1 7.58%
O=C1N=C2SCCN2/C1=C\c1c(Cl)cccc1Cl 3.87%
COC(=O)c1ccc(CNC(=O)C2CCC(=O)N(Cc3ccccn3)C2)cc1 (centres undefined) 0.64%
C=CCSc1nnc2c(n1)-c1cccc3cccc-2c13 -2.48%
CC(=O)c1c(C)[nH]c(C(=O)CN2C(=O)NC(C)(C)C2=O)c1C 1.35%
COC(=O)C1CCN(C(=O)c2cc(=O)[nH]c3ccccc23)CC1 4.47%
O=C(CSc1ccc2nnc(-c3ccccc3)n2n1)N1CCCc2ccccc21 -1.09%
COc1cccc(NC(=O)C(=O)c2cn(CC(=O)N3CCOCC3)c3ccccc23)c1 9.65%
Cc1ccc(S(=O)(=O)Nc2nc(CN3CCOCC3)nc3sc(C)c(C)c23)cc1 -15.1%
COc1ccccc1CNS(=O)(=O)CC12CCC(CC1=O)C2(C)C (centres undefined) -1.89%
CC1CCN(c2c(NCc3ccc(C(=O)NCc4ccccc4)cc3)c(=O)c2=O)CC1 -1.64%
Cn1cnnc1SCc1nnc(-c2ccccc2Br)o1 -10.8%
OC1CN=C2Sc3ccccc3N2C1 (centres undefined) 12.5%
CC(C)OC(=O)C(C#N)c1nc2ccccc2nc1N1CCN(Cc2ccccc2)CC1 (centres undefined) 6.85%
CC1(OC(=O)C2CCCC2)C(=O)C=C2C=C(c3ccc(C#N)cc3)OC=C2C1=O (centres undefined) 17.8%
Cc1ccc(NC(=O)C(=O)NCc2ccc(/C=N/NC(=O)c3c(C)nc4cc(C)ccn34)o2)cc1 1.79%
CCCCCCCCc1c(O)nc(-n2[nH]c(C)c(CCO)c2=O)[nH]c1=O 3.56%
O=[N+]([O-])/C=C/c1ccc2c(ccn2Cc2ccccc2)c1 7.04%
COc1cccc2cc(C(C)N(CCCN3CCOCC3)C(=O)Nc3ccc(Cl)cc3)oc12 (centres undefined) 2.92%
O=C(Nc1cccc(F)c1)[C@@H]1CCCN1 4.36%
COc1ccc(C(=O)NCCNc2ccc([N+](=O)[O-])cn2)cc1 9.44%
CCCCn1ccnc1C(=O)c1cccc(S(=O)(=O)N2c3ccccc3CC2C)c1 (centres undefined) 0.24%
O=S(=O)(c1ccc(-c2ccno2)s1)N1CCCCC1 0.96%
COc1ccc(OCCCC(=O)Nc2cccc(S(=O)(=O)N3CCCCCC3)c2)cc1 6.95%
COc1cc2c(C(=O)N3CCN(C)CC3)c(CSc3ccccc3)n(C)c2cc1Br 0.62%
CCN1CCN(c2ccc(S(=O)(=O)N3CCCCC3)cc2NC(=O)Cc2c(Cl)cccc2Cl)CC1 -0.26%
O=[N+]([O-])c1ccc(F)cc1Oc1nc(-c2cccnc2)nc2ccccc12 -1.37%
Cc1cc(C)c(S(=O)(=O)N2CCCC2CNC(=O)c2ccc3c(c2)OCO3)c(C)c1 (centres undefined) -0.56%
CCCC(C(=O)n1nc(C)cc1C)C(NS(=O)(=O)c1ccc(C)cc1)c1ccccc1 (centres undefined) 2.32%
O=C(c1ccc(F)c(S(=O)(=O)N2CCOCC2)c1)N(CCc1ccccc1)Cc1ccccc1 18.5%
CC(C)c1nc2sc3c(c2c(=O)n1N)CC(C)(C)OC3 2.68%
COc1cc2c(-c3ccc4c(c3)OCO4)c(-c3ccsc3)oc(=O)c2cc1OC 0.87%
CC(C)OC(=O)CN1C(=O)C(=O)c2ccccc21 -0.34%
C=CCSc1nc2c(c(=O)[nH]c(=O)n2C)n1Cc1ccccc1 -0.99%
COc1ccccc1C(=O)NCCC(=O)NCC(c1ccco1)N1CCCCC1 (centres undefined) 3.67%
CC(C(=O)NCC1CCCCC1)N(C)Cc1cccc(Cl)c1 (centres undefined) 4.56%
COc1cccc(Nc2ncccc2C(=O)O)c1 3.26%
Cc1ccc(NC(=O)c2ccc(Cl)nc2)cc1S(=O)(=O)N1CCOCC1 -0.28%
COC(=O)CCCC1=CC2=CC(=O)C(C)(OC(=O)c3cccs3)C(=O)C2=CN1CC(C)C (centres undefined) 5.88%
COc1cc(OC)cc(-c2c(C#Cc3ccsc3)c3cc(-c4ccc(OC)cc4F)ccc3n2C)c1 -36.1%
CSc1cccc(NC(=O)CN2C(=O)COc3ccc(S(=O)(=O)N4CCOCC4)cc32)c1 -0.09%
CN(C)/C=C(/C(=O)c1ccc(F)cc1)S(=O)(=O)c1ccc(F)cc1 3.44%
CCCCCCn1c(CN2CCCC(C)C2)nc2c1c(=O)n(C)c(=O)n2C (centres undefined) 9.13%
Cc1ccc(S(=O)(=O)c2c[nH]c3ccc(Cl)cc3c2=O)cc1 1.43%
CC(C)N(C)C(=O)CCc1nnc(CCc2c[nH]c3ccccc23)o1 7.03%
O=C(NCc1cccs1)C(=O)NCC1OCCCN1S(=O)(=O)c1ccc(F)cc1 (centres undefined) 1.56%
CC(OC(=O)c1ccc2noc(-c3ccccc3)c2c1)C(N)=O (centres undefined) 6.97%
O=C(c1cc(=O)c2ccccc2o1)N1CCN(c2ccccc2)CC1 -3.54%
Cc1ccc(OCCNC(=O)CNC(=O)c2ccc(C)c(C)c2)cc1 -0.98%
CCOC(=O)c1cccc(NC(=O)CN2C(=O)C3CC=CCC3C2=O)c1 (centres undefined) 4.12%
CCn1c(SCc2ccccc2)nc2cc(OC)c(OC)cc2c1=O -3.64%
O=S(=O)(c1ccc(Cl)s1)N1CCC2(CC1)OCCO2 -2.17%
CSc1ccc(S(=O)(=O)N2CCC(C(=O)NCc3ccncc3)CC2)cc1 -3.16%
COC(=O)c1c(NC(=O)CN2CCN(S(=O)(=O)c3ccccc3[N+](=O)[O-])CC2)sc2c1CCC(C)C2 (centres undefined) 1.69%
CC1CCCC(NC(=O)c2cccc(N3CCCC3=O)c2)C1C (centres undefined) 2.8%
COc1ccccc1C(=O)N(C1=NC(C)CS1)c1ccc(Cl)cc1 (centres undefined) 5.47%
CC1CCCCC1NC(=O)COC(=O)Cc1ccc(Cl)cc1 (centres undefined) 0.1%
CCOc1ccc(CNC(=O)C2CCC(=O)N2C2CCCC2)cc1OC (centres undefined) 7.99%
COc1ccc(NC(=O)CN(C)C(=O)c2cc(-c3ccc(C)o3)nc3ccccc23)cc1 1.85%
N#C[C@]1(S(=O)(=O)c2ccccc2)C[C@@H]2ON=C(c3cccc(Br)c3)[C@@H]2C1 -1.68%
Cc1ccc(S(=O)(=O)N2CCOCC2)cc1C(=O)OC1CCCCC1=O (centres undefined) -3.51%
O=C1CN(C(=O)COC(=O)c2cnc(Cl)c(Cl)c2)c2ccccc2N1 6.14%
O=C(Cc1ccc(S(=O)(=O)N2CCOCC2)s1)N1CCN(c2ccc(C(F)(F)F)cc2[N+](=O)[O-])CC1 8.86%
